Data as given in PubChem BioAssay AID493014 (National Center for Advancing Translational Sciences (NCATS), 2011).
Among all 340,000 compounds or so, about 170 (0.05%) were called active. A call without a number means that no potency is given here. About 26% were inconclusive and are not listed. Calls come from the whole dose curve; as a rule, active = well fitted inhibition curve with a large enough effect in the signal ratio, with a control signal flat (not every such curve was filed as active); inconclusive = small, poorly fitted or top-dose-only effect, or effect the other way, or a change in a side signal; inactive = flat fitted curve, though single readings scatter; the % refers to the signal ratio. Only a selection was taken, and actives are over-represented in it overall.

Experiment: qHTS Assay to Find Inhibitors of Chronic Active B-Cell Receptor Signaling
Conditions: ABC-DLBCL IkBa-CBG/CBR reporter, luminescence ratio, 4 h; series mostly up to 46.1 µM
Excerpt: NIH Molecular Libraries Probe Production Network [MLPCN] NIH Chemical Genomics Center [NCGC] MLPCN Grant: 1 R03 DA031086-01A1 PI Name: Dr. R. Eric Davis NCGC Assay Overview: Diffuse large B-cell lymphoma (DLBCL) is the most common category of non-Hodgkin lymphoma, with ~20,000 new cases per year in the United States. DLBCL should be regarded as a collection of different neoplasms. Microarray gene expression analysis has defined two principal types of DLBCL, named for their similarity to normal B cell stages or activation states: a germinal center B-cell (GCB) type, and an activated B-cell (ABC) type. In ABC-DLBCL, a constitutive high-level activity of the NF-kappaB family of transcription factors has been observed (1) and NF-kappaB target genes are more highly expressed in ABC primary tumors than in GCB tumors. Functional studies have shown a constitutive high-level activity of the IkappaB (inhibitor of kappa-B) kinase (IKK) complex. […] Further analysis of DLBCL primary tumors for NF-kappaB target gene expression imply that although CARD11 is required for constitutive IKK activity in all ABC-DLBCL lines, mutations in CARD11 may be the root cause of IKK activation only in lines or tumors with such mutations. In other words, CARD11 mutations may explain NF-kappaB activation in only 10% of ABC-DLBCL cases. […] This process has been termed 'chronic active BCR signaling' (CABS). The goal of this screen is to find small-molecule inhibitors of the CABS pathway found in ABC-DLBCL lines using a cell-based assay that measures IkappaBalpa stability, which has already been extensively validated in the OCI-Ly3 line (PubChem AID:445; REF: 4). […] The assay uses green (CBG68) and red (CBR) emitting beetle luciferases [Chroma-GloTM developed by Promega Corp.] where the green luciferase is fused to IkappaBalpha and the red luciferase is present in its native state. Both luciferase genes are stably present in the TMD8 human ABC DLBCL cell line, but their expression is under the control of tetracycline-inducible promoters. Following the addition of doxycycline to induce expression of the luciferases, the green luminescence in control cultures rises only slowly because the CBG fusion partner IkappaBalpha is targeted by IKK activity for rapid degradation. In contrast, green luminescence rises rapidly in the presence of proteasome inhibitors or IKK inhibitors. The rise in red luminescence of CBR is not affected by proteasome or IKK inhibitors, and serves as normalization for cell number and nonspecific effects. Compounds were screened as a concentration-titration series that ranged from 46 uM to 3 nM.
NCGC Assay Protocol Summary: Cells were seeded in 1536-well plates at 5000 cells/4uL in IMDM medium containing 0.5% FBS, w/o phenol red, 1% penicillin/streptomycin. Then, 23 nL of compounds or DMSO were delivered to each well using a pin tool. One uL 20ng/ml doxycycline was then dispensed into white solid 1536-well plates and the plates were incubated at 37C/5% C02 in a cell incubator for 4 hrs. Then 4 uL luminescent substrate mix (in-house prepared: 150 mM Tris-Cl, pH 7.6, 3 mM MgCl2, 1% Triton X-100, 5 mM DTT, 0.2 mM CoA, 0.15 mM ATP, 5 mM D-luciferin, final concentrations) was added to each well. The plate was incubated at r.t. for 10-15 min. The plates were measured on a ViewLux plate reader for green luminescence (540/20 nm filter) and red luminescence (618/8 nm filter). The green and red luminescent signals were corrected for red and green luminescence filter overlap using previously determined filter calibration constants (determined using the procedure outlined in the Promega Technical Manual; REF 4). The %Activity was determined from the ratio of corrected green/red luminescent values. MG132 were used as control. […] Red luminescent %Activity was normalized to the difference between red luminesence in basal cells (0%Activity) and zero luminescence (-100% Activity). […]
Potency is the fitted concentration of half-maximal effect.

Row | Compound | Potency
1 | N#Cc1cccc(NC(=O)C2CCCN(C(=O)c3ccc(Cl)cc3)C2)c1 (stereo not drawn) | inactive
2 | CC(=O)c1c(C)[nH]c(C(=O)COC(=O)c2cccs2)c1C | inactive
3 | COc1cccc(C2=CC(=O)C[C@H](c3ccc(OC)c(OC)c3)C2)c1 | inactive
4 | COc1ccc(NS(=O)(=O)c2ccc3oc(SCC(N)=O)nc3c2)cc1 | inactive
5 | COc1ccccc1-c1sc2ccccc2c1C#CC1(O)CCCCC1 | inactive
6 | Cc1cccc(Nc2nnc(SCC(=O)c3c(N)n(C4CC4)c(=O)[nH]c3=O)s2)c1C | inactive
7 | CC(C)c1ccc(S(=O)(=O)N2CCN(C(C)C(=O)NC3CCCC3)CC2)cc1 (stereo not drawn) | inactive
8 | COc1ccc(CCN(C)C(=O)C23CC4CC(CC(Cl)(C4)C2)C3)cc1OC | inactive
9 | CC1CCN(c2ccc(-c3ccc(NC(=O)c4ccco4)cc3)nn2)CC1 | inactive
10 | COc1cc(OC)cc(-c2c(-c3cccs3)c3cc(-c4ccc(OC)cc4F)ccc3n2C)c1 | inactive
11 | CCN(CC)S(=O)(=O)c1ccc(N2CCN(C)CC2)c(NC(=O)Nc2ccccc2F)c1 | inactive
12 | C=C(C)CNc1cc(S(=O)(=O)N2CCOCC2)ccc1Oc1ccccc1 | inactive
13 | CN(C)C(=O)CCc1ccc2c3c([nH]c2c1)[C@]1(CCC2CCCC2)[C@@H](C(=O)N2CCOCC2)C[C@H](CC(=O)NCc2ccco2)C(=O)N1CC3 | inactive
14 | O=S(=O)(NC1CCN(S(=O)(=O)c2ccc3c(c2)OCCO3)CC1)c1c(F)cccc1F | inactive
15 | Nc1cc(N)nc(SCC(=O)Nc2cccc(S(=O)(=O)N3CCCCC3)c2)n1 | inactive
16 | CC(C)(C)OC(=O)C[C@@H]1C/C=C\C[C@@H](CC(=O)N[C@H](CO)Cc2ccccc2)C(=O)NC[C@@H](c2ccccc2)OC1=O | inactive
17 | CN1C(=O)[C@H]2[C@@H](/C=C/c3ccccc3)N3C(=O)CN(Cc4ccc(-c5ccccc5)cc4)C(=O)[C@@]3(C)[C@H]2C1=O | inactive
18 | COc1ccccc1N(C)S(=O)(=O)c1ccc(Cl)c(C(=O)Nc2ccncc2)c1 | inactive
19 | Cc1ccc(CC(=O)Nc2ccc(S(=O)(=O)N3CCOCC3)cc2)cc1C | inactive
20 | CC(C)(C)OC(=O)C[C@@H]1C/C=C\C[C@H](CC(=O)N[C@@H](CO)Cc2ccccc2)C(=O)N[C@H](Cc2ccccc2)COC1=O | inactive
21 | COc1ccc(NC(=O)CN2C(=O)COc3ccc(S(=O)(=O)N4CCOCC4)cc32)c(OC)c1 | inactive
22 | COc1cc(C#Cc2ccc3cc(CCCO)oc(=O)c3c2)cc(OC)c1 | 14.6 µM (active)
23 | O=C(COC(=O)COc1cccc(F)c1)NCC1CCCCC1 | inactive
24 | COc1ccccc1N1CC(C(=O)Nc2nnc(SCC(=O)NC(C)C)s2)CC1=O (stereo not drawn) | inactive
25 | COc1ccc2sc(-c3ccccc3OC)c(-c3ccc(OCCN4CCCC4)cc3)c2c1 | inactive
26 | Cc1cccc(C)c1NC(=O)COC(=O)c1c(C)nn(-c2ccccc2)c1C | inactive
27 | O=S(=O)(NCCCCCCNS(=O)(=O)c1c(F)cccc1F)c1ccc2c(c1)OCCO2 | inactive
28 | O=C(NCCC(=O)N1O[C@@H]2C=C[C@H]1C2)OCC1c2ccccc2-c2ccccc21 | inactive
